Pf growth 96h – P. falciparum growth inhibition at 96 hours. P. falciparum luciferase reporter growth, 96 h. Potency, µM (series often up to 28.7 µM), inactives show top-dose activity change, negative = inhibition, usual class: inhibitors. 6.9% of 320,000 active. AID 504834; note: potency is the fitted concentration of half-maximal effect; % is set by controls: 0 for no effect and ±100 for the full control effect
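Parasite growth measured via integrated firefly luciferase reporter in P. falciparum. Infected erythrocytes at 2% hematocrit, 0.05% parasitemia final were treated 96 hours at 37 C under 5% CO2, and luminescence was read.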
Shiga inhibitor – Shiga toxin inhibition | AID 2315 | 9.2% of 290,000 active | inhibition, % at 38.7 µM | Vero cells, Shiga toxin protein synthesis inhibition reporter; in the data active = inhibition mostly above about 28%, no sharp cut-off; inactive = mostly below about 43%; note: 0% is about no effect
Cycloheximide cs – counter-screen hit for Shiga toxin inhibitors, cycloheximide; max response, %; cell reporter, cycloheximide protein synthesis inhibition counterscreen; AID 2314; 12% of 300,000 active; in the data active = max response mostly above about 13%, no sharp cut-off; inactive = mostly below about 14%; note: read at 38.3 µM for the half of the compounds with a filed dose; 0% is about no effect
NS1 function inh – blocks influenza NS1 protein function. Potency, µM (series often up to 46.1 µM), without a hit: at the highest dose activity, positive = more growth. 0.4% of 270,000 active; calls by dose curve; note: potency is the fitted concentration of half-maximal effect; actives are rising curves; nearly all actives have a fitted effect of over 50% in size
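S. cerevisiae expressing influenza A NS1, grown in glucose, washed, then diluted 1:100 into pH 6.0 -URA galactose medium with 23 nl compound. Growth recovery read as OD600; NS1-free strain serves as control.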
Pf growth 48h – P. falciparum growth inhibition at 48 hours (one generation); AID 504832; P. falciparum luciferase growth in erythrocytes, 48 h; Potency, µM (doses to about 28.7 µM), for inactives: at the top dose activity change, negative = inhibition, hits mostly inhibitors; 5.9% of 310,000 active; note: potency is the fitted concentration of half-maximal effect; % is set by controls: 0 for no effect and ±100 for the full control effect
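Parasite viability was followed by luminescence of a genomically integrated firefly luciferase. Cultures held 0.1% parasitemia at 2% hematocrit (final), incubated under 5% CO2 at 37 C.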
SARS PLpro yeast-1 – inhibitors of SARS-CoV papain-like protease in yeast; S. cerevisiae expressing SARS-CoV PLpro, growth rescue; Potency, µM (highest dose often 32.9 µM), without a hit: at the top dose activity, positive = growth rescue, hits mostly activators; 0.19% of 330,000 active; AID 485353; calls by dose curve; note: potency is the fitted concentration of half-maximal effect; 0% is about no effect; nearly all actives have a fitted effect of over 55% in size
SARS PLpro yeast-2 – Inhibits SARS-CoV PLP in yeast, hit validation; shares compounds with SARS PLpro yeast-1; yeast expressing SARS-CoV PLpro, growth phenotype rescue; calls only; 19% of 1,000 active; call rule not given here
Numbers without * were called inactive; [ ] = dose if it differs, or a comment. The list is a sample of the results. Unless noted, calls come from the whole dose curve; as a rule, active = well fitted inhibition curve with a large enough effect; inconclusive = small, poorly fitted or top-dose-only effect, or another doubt; inactive = no such curve, though single readings can be large or run the other way.

Results for O=C(N/N=C/c1cc([N+](=O)[O-])cc([N+](=O)[O-])c1O)/C(=C\c1cccs1)NC(=O)c1ccccc1 ?
Pf growth 96h: 29%; Shiga inhibitor: -7; Cycloheximide cs: 0; NS1 function inh: 7%; Pf growth 48h: 7%; SARS PLpro yeast-1: inconclusive; SARS PLpro yeast-2: active

Results for COC(=O)C1=C(C)NC(C)=C(C(=O)OC(C)C)C1c1cccc2nonc12 (stereo not drawn) ?
Shiga inhibitor: -1; Cycloheximide cs: -1; SARS PLpro yeast-1: 0%

How did CCc1nccn1CCC(=O)N1CCCC(Nc2ccc(C(C)C)cc2)C1 (stereo not drawn) do in these assays?
Pf growth 96h: 3%; Shiga inhibitor: -30; Cycloheximide cs: 0; NS1 function inh: -3%; Pf growth 48h: -13%; SARS PLpro yeast-2: inactive

Results for Cc1cccc(C2NC(c3cccc(C)c3)C([N+](=O)[O-])C(C)(C)C2[N+](=O)[O-])c1 (stereo not drawn) ?
Pf growth 96h: inconclusive; Shiga inhibitor: -3; Cycloheximide cs: -3; NS1 function inh: 18%; Pf growth 48h: inconclusive; SARS PLpro yeast-1: inconclusive; SARS PLpro yeast-2: inactive

Results for O=C(COC(=O)CC1CCCC1)Nc1cccc(F)c1 ?
Pf growth 96h: -3%; Pf growth 48h: 25%; SARS PLpro yeast-1: inconclusive; SARS PLpro yeast-2: inactive

Results for CCCCc1c(CCC)c(=N)c2ccccc2n1C ?
Pf growth 96h: 1%; Shiga inhibitor: 7; Cycloheximide cs: 2; NS1 function inh: -46%; Pf growth 48h: inconclusive; SARS PLpro yeast-1: 3%

Results for CCCCn1c(N)c(N(CC(C)C)C(=O)CCNC(=O)c2ccc([N+](=O)[O-])cc2)c(=O)[nH]c1=O ?
Pf growth 96h: inconclusive; Pf growth 48h: inconclusive; SARS PLpro yeast-1: 4%

Results for CCCCC(=O)Nc1nc2c(OC)ccc(OC)c2s1 ?
Pf growth 96h: inconclusive; Shiga inhibitor: -13; Cycloheximide cs: -4; NS1 function inh: 2%; SARS PLpro yeast-1: 1%

How did Cc1ccnn1CC(=O)N/N=C/c1c[nH]c2ccccc12 do in these assays?
Pf growth 96h: 36%; Shiga inhibitor: 1; Cycloheximide cs: 2; NS1 function inh: 0%; Pf growth 48h: -15%; SARS PLpro yeast-1: 1%

Results for Cc1ccc(C)c(S(=O)(=O)N(C)C2CCS(=O)(=O)C2)c1 (stereo not drawn) ?
Pf growth 96h: 31%; Pf growth 48h: 39%; SARS PLpro yeast-1: 2%

What do the screens show for `CNC[C@H]1Oc2c(NS(=O)(=O)c3ccccc3)cccc2C(=O)N([C@H](C)CO)C[C@@H]1C`?
SARS PLpro yeast-1: 10µM*; SARS PLpro yeast-2: inactive

What do the screens show for `COc1ccc(C(=O)NCc2cccnc2)cc1S(=O)(=O)N1CCOCC1`?
Shiga inhibitor: 0; Cycloheximide cs: -1; NS1 function inh: -2%; Pf growth 48h: 4%; SARS PLpro yeast-1: -2%

Results for Cc1cc(C(=O)NN=C2CCCCC2)c2ccccc2n1 ?
Pf growth 96h: 20%; Shiga inhibitor: -6; Cycloheximide cs: 1; NS1 function inh: 11%; Pf growth 48h: 8%; SARS PLpro yeast-1: 13µM*; SARS PLpro yeast-2: inactive

What do the screens show for `COC(=O)C(NC(C)=O)(Nc1nc2ccc(S(C)(=O)=O)cc2s1)C(F)(F)F` (stereo not drawn)?
Pf growth 96h: 4%; Shiga inhibitor: -4; Cycloheximide cs: 1; NS1 function inh: 1%; Pf growth 48h: 24%; SARS PLpro yeast-1: -2%

What do the screens show for `C/C(=N\Nc1nc(-c2ccc(C)cc2C)cs1)c1cc2ccccc2oc1=O`?
Pf growth 96h: inconclusive; Shiga inhibitor: 5; Cycloheximide cs: 4; NS1 function inh: inconclusive; Pf growth 48h: -10%; SARS PLpro yeast-1: -19%

How did O=C(/C=C/c1ccc(F)cc1)NCCc1ccc2c(c1)OCCO2 do in these assays?
Pf growth 96h: -5%; Shiga inhibitor: 4; Cycloheximide cs: 1; NS1 function inh: -18%; Pf growth 48h: -5%; SARS PLpro yeast-1: 4µM*; SARS PLpro yeast-2: inactive

What do the screens show for `COc1ccc(C(=O)c2ccc(OC)cc2O)c(O)c1`?
Pf growth 96h: 32%[5.75 µM]; Shiga inhibitor: 47; Cycloheximide cs: 11; NS1 function inh: -48%; Pf growth 48h: inconclusive; SARS PLpro yeast-1: 6%

What do the screens show for `CN1CCN(C(=O)C2=C[C@H](c3ccc(C(F)(F)F)cc3)C[C@H](OCc3ccc(CO)cc3)O2)CC1`?
Pf growth 96h: inconclusive; Shiga inhibitor: -6; Cycloheximide cs: 1; NS1 function inh: -1%; Pf growth 48h: inconclusive; SARS PLpro yeast-1: 1%

What do the screens show for `NC(N)=NS(=O)(=O)c1ccc(NC(=S)NC(=O)/C=C/c2ccc(F)cc2)cc1`?
Pf growth 96h: inconclusive; Shiga inhibitor: -13; Cycloheximide cs: -3; NS1 function inh: 29%; Pf growth 48h: 10%; SARS PLpro yeast-1: 11%

What do the screens show for `COc1ccccc1CNC(=S)NCCc1ccccc1`?
Pf growth 96h: 1%; Shiga inhibitor: 47*; Cycloheximide cs: 13; NS1 function inh: -22%; Pf growth 48h: 12%; SARS PLpro yeast-1: inconclusive; SARS PLpro yeast-2: inconclusive

How did COc1ccc(Cc2nnc(NC(=O)c3ccc(OC)c(OC)c3)s2)cc1 do in these assays?
Pf growth 96h: inconclusive; Shiga inhibitor: -1; Cycloheximide cs: 0; NS1 function inh: inconclusive; Pf growth 48h: -3%; SARS PLpro yeast-1: 2%

What do the screens show for `O=C(CC(NC(=O)c1ccccc1)c1ccccc1)Nc1cccc2ccccc12` (stereo not drawn)?
Pf growth 96h: 28%; Shiga inhibitor: -10; Cycloheximide cs: -2; NS1 function inh: 10%; Pf growth 48h: inconclusive; SARS PLpro yeast-1: inconclusive; SARS PLpro yeast-2: inactive

Results for CCCC(=O)Nc1cccc(C(=O)Nc2ccccc2OCC)c1 ?
Pf growth 96h: inconclusive; Shiga inhibitor: 34; Cycloheximide cs: 1; NS1 function inh: -7%; Pf growth 48h: inconclusive; SARS PLpro yeast-1: 0%

Results for COc1ccc(NC(=O)N(C)C[C@H]2Oc3c(NC(=O)C4CC4)cccc3C(=O)N([C@H](C)CO)C[C@@H]2C)cc1 ?
SARS PLpro yeast-1: inconclusive; SARS PLpro yeast-2: inactive

How did CC(O)CC(=O)NOCc1ccccc1 (stereo not drawn) do in these assays?
SARS PLpro yeast-1: inconclusive; SARS PLpro yeast-2: inactive

High-throughput results as filed in PubChem BioAssay.
